What is called viability is a read-out of living cells in per cent, often relative to untreated cells.

The structures appear in SMILES notation.

A short description of the test: reducers of endogenous Her2 protein level, primary screen, SKBR3 breast tumor cells, AlphaScreen, ATP viability (AID 461).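 Note: percent of carrier control wells set as 100% viability.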 The settings on record: 18-24 h, measured here: SKBR3 viability, ATP luminescence, at 10 µM. (In general: Bead proximity is the source of the signal in Alpha formats.)
Regarding `COCCCNC(=O)c1ccc(CS(=O)(=O)c2ccc(OC)cc2)o1`, the viability was 104%.

`O=C(c1ccc(CSCc2ccccc2F)o1)N1CCN(c2ccc(N3CCOCC3)nn2)CC1`: the viability is 84.5%.

Take `COCCOC(=O)c1[nH]c2c(c1C)C(=O)CC(c1ccco1)C2` (stereo not given): the viability is 85%.

Turning to `CCOC(=O)CSc1nnc(Cn2c(=O)sc3ccccc32)n1C`, the viability amounted to 96%.

For `CCCC(=O)C1=C(N(C)c2ccccc2)CC(C)(C)C(C(=O)OC)C1=O` (stereo not given), the viability was found to be 95%.

For the compound `CC1(C)CC(=O)N(CC(=O)NCc2ccccc2)c2ccccc2S1(=O)=O`, the viability is 78.5%.

With `CCOc1cc(C2NC(=O)NC(O)(C(F)(F)F)C2C(=O)c2ccccc2)ccc1OC` (stereo not given), the viability was found to be 108%.

For `Cn1c(C(=O)NCCN2CCN(c3ccccc3F)CC2)cc2c(=O)n(C)c3ccccc3c21`, the viability turned out to be 89%.

As to `Cc1cc2ccccc2n1CCNC(=O)C1CC1`, the viability was determined as 89.5%.

Take `Cc1cccc(NC(=O)CS(=O)(=O)c2cn(C)c3ccccc23)c1`: the viability stood at 98%.

On to `COc1nnc(-c2ccc(C)c(S(=O)(=O)NCCO)c2)c2ccccc12`, for which the viability amounted to 93.5%.

With `COc1ccc(-c2cnc(SCC(=O)Nc3ccc4c(c3)OCO4)n2Cc2ccco2)cc1`, the viability turned out to be 102%.

As for `Cn1cnc2cc(NC(=O)c3ccc(Cl)cc3)ccc21`, the viability came to 91.5%.

For the compound `CC1CCc2nn(CC(=O)Nc3ccc(F)cc3F)cc2C1` (stereo not given), the viability turned out to be 108%.

For the compound `Cc1ccc(-c2noc(CN3CCN(c4ccccc4F)CC3)n2)cc1`, the viability was 89.5%.

As to `Cc1ccc(NC(=O)c2cc(-c3ccc(C)o3)nc3ccccc23)nc1`, the viability is 80%.

Consider `Cc1nnc(N2C(=O)C(O)=C(C(=O)c3ccco3)C2c2ccc(F)cc2)s1` (stereo not given), for which the viability came out at 99%.

Take `COc1ccccc1N(CC(=O)Nc1cccnc1)S(C)(=O)=O`: the viability stood at 94.5%.

As for `CCCc1cc(C(=O)Nc2ccccc2SC)no1`, the viability was 86%.

As to `O=C(CSc1nc2c(c(=O)n1-c1ccc(F)cc1)SCC2)NCC1CCCO1` (stereo not given), the viability is 93.5%.

Take `COc1ccc(-c2nc(C)c(C(C)=O)n2O)cc1OC`: the viability came to 89%.

With `C=CCOC(=O)COc1ccc2c(C)c(C)c(=O)oc2c1C`, the viability came out at 106%.

With `CN(C)CCCNC(=O)CCC1CCCCC1`, the viability came out at 93%.

With `CC(C)(O)C#Cc1ccc(C(=O)N2CCN(C(=O)c3ccco3)CC2)cc1`, the viability stood at 102%.

For the compound `Nc1cccc2c1C(=O)N(c1ccccc1)C2=O`, the viability was 95%.

Turning to `COc1ccc(N2CCN(CCNC(=O)CCS(=O)(=O)c3cccc4nsnc34)CC2)cc1`, the viability worked out at 90%.

Consider `CCOC(=O)CCc1c(C)nc2cc(-c3ccc(F)cc3)[nH]n2c1=O`, for which the viability worked out at 97%.

Turning to `O=C1CC(c2cccnc2)c2cc3c(cc2N1)OCO3` (stereo not given), the viability stood at 99.5%.

As to `COc1ccccc1CNC(=O)C1CCCN(S(=O)(=O)c2cccc3cccnc23)C1` (stereo not given), the viability was determined as 92.5%.

Regarding `Oc1c(C(c2ccccc2)N2CCc3ccccc3C2)sc2ncnn12` (stereo not given), the viability is 87.5%.

Regarding `O=C(NCCc1c[nH]c2ccccc12)c1cnc2n(c1=O)CCS2`, the viability amounted to 92%.

With `CC(NC(=O)c1cc2c(=O)n(C)c3ccccc3c2n1C)c1ccc2c(c1)OCCO2` (stereo not given), the viability worked out at 94.5%.

For the compound `CCOC(=O)c1ccc(-n2c(C)nc3c(cnn3-c3ccccc3C)c2=O)cc1`, the viability was determined as 94%.

In the case of `COc1ccc(CCNC(=O)CSc2nnnn2-c2ccccc2OC)cc1OC`, the viability is 91%.

For `CCCSc1nnc(N2C(=O)CC(c3ccsc3)C3=C2CCCC3=O)s1` (stereo not given), the viability came out at 92.5%.

Turning to `COC(=O)Cn1c(=O)c2c(nc3n2CC(C)CN3c2ccc(C)c(C)c2)n(C)c1=O` (stereo not given), the viability was 90.5%.

As to `O=C(Nc1cccnc1)Nc1ccccn1`, the viability turned out to be 100%.

Take `CCn1cc(C(=O)NCc2ccccc2OC)c(=O)c2cc(S(=O)(=O)N(C)C)ccc21`: the viability amounted to 78.5%.

For `CC1CCN(c2oc(-c3ccccc3F)nc2C#N)CC1`, the viability stood at 82%.

In the case of `Clc1ccc(Nc2ncnc3c2cnn3-c2ccccc2)cc1`, the viability is 116%.

Source of the values: PubChem BioAssay.
